In PubChem BioAssay (NCATS):
Records with an inconclusive call do not appear. Entries that show only a call come without a potency. Activity calls are given as the source filed them. Calls come from the whole dose curve; as a rule, active = well fitted inhibition curve with a large enough effect; inconclusive = small, poorly fitted or top-dose-only effect; inactive = flat fitted curve, though single readings scatter.

These compounds were tested on CP256 (assay: qHTS profiling for inhibitors of Plasmodium falciparum proliferation (AID 504749; note: nearly all actives have a fitted effect of over 60% in size)). Conditions: P. falciparum in erythrocytes, SYBR Green DNA, 72 h; series mostly up to 28.7 µM.
Outline: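 P. falciparum-infected erythrocytes (0.3% parasitemia, 2.5% hematocrit) incubated with compound 72 h at 37 C, 5% CO2. Parasite DNA detected by SYBR Green after lysis, overnight at room temperature; normalised to 0.29 uM artemisinin and DMSO.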
Potency is the fitted concentration of half-maximal effect.

Structure (SMILES)	Potency
CCCCCCCC/C=C\CCCCCCCC(=O)O	inactive
COC(F)(F)C(Cl)Cl	inactive
Nc1ncnc2c1ncn2[C@@H]1O[C@H](COP(=O)(O)OP(=O)(O)OP(=O)(O)O)[C@@H](O)[C@H]1O	inactive
Nc1c(N=Nc2ccc(-c3ccc(N=Nc4cc(S(=O)(=O)O)c5ccccc5c4N)cc3)cc2)cc(S(=O)(=O)O)c2ccccc12	inactive
C#CCOc1ccc2c(C)cc(=O)oc2c1	inactive
CC(O)CO (stereo not given)	inactive
COc1ccc2c3c1O[C@H]1C[C@@H](O)C=C[C@@]31CCN(C)C2	inactive
O=S(=O)(O)O	inactive
CCCCCCCCCCCCCCCC(=O)OCC(COC(=O)CCCCCCCCCCCCCCC)OC(=O)CCCCCCCCCCCCCCC	inactive
O=C(O)CN(CCN(CC(=O)O)CC(=O)O)CC(=O)O	inactive
CCCCCCC(O)C/C=C/CCCCCCCC(=O)O (stereo not given)	inactive
C=CCSSSCC=C	inactive
CCC(=O)NCCC1CCc2ccc3c(c21)CCO3 (stereo not given)	inactive
C[C@@H]1CCC2[C@@H](C)[C@@H](O)O[C@@H]3O[C@@]4(C)CC[C@@H]1[C@@]23OO4 (stereo not given in full)	2.2 nM (active)
CCCCC/C=C\C/C=C\CCCCCCCC(=O)O	inactive
CCCC(=O)O[C@]1(C(=O)CCl)[C@H](C)C[C@@H]2[C@H]3CCC4=CC(=O)C=C[C@]4(C)[C@@]3(F)C(=O)C[C@@]21C	794 nM (active)
CCOc1ccc(N=Nc2ccc(N)cc2N)cc1	inactive
NC(=O)c1ncn(C2OC(CO)C(O)C2O)n1 (stereo not given)	inactive
COCC(=O)Nc1cc(Sc2ccccc2)ccc1N=C(NC(=O)OC)NC(=O)OC	inactive
CC1=C(/C=C/C(C)=C/C=C/C(C)=C/C=C/C=C(C)/C=C/C=C(C)/C=C/C2=C(C)CCCC2(C)C)C(C)(C)CCC1	inactive
Cc1ccccc1OCC(O)CNCCOc1ccc(C(N)=O)cc1 (stereo not given)	inactive
CCCCCCCC(=O)O	inactive
CC1=CCC(C(C)(C)O)CC1 (stereo not given)	inactive
CC(NNC(=O)c1ccccc1)c1ccccc1 (stereo not given)	inactive
CCOc1ccc2c(c1)C(C)=CC(C)(C)N2	inactive
CO[C@H]1C[C@@H]2CC[C@@H](C)[C@@](O)(O2)C(=O)C(=O)N2CCCC[C@H]2C(=O)O[C@H]([C@H](C)C[C@@H]2CC[C@@H](OCCO)[C@H](OC)C2)CC(=O)[C@H](C)/C=C(\C)[C@@H](O)[C@@H](OC)C(=O)[C@H](C)C[C@H](C)/C=C/C=C/C=C/1C	3550 nM (active)
COC(=O)CCC(=O)CN	inactive
Cc1ccccc1	inactive
CCCCC(C)(O)C/C=C/[C@H]1[C@H](O)CC(=O)[C@@H]1CCCCCCC(=O)OC (stereo not given in full)	inactive
O=C(O)c1cc(O)c2c(c1)[O][Bi][O]2	inactive
